# Measurements reported in the supplement of paper PMC4166925.
# ± gives the standard deviation of the averaged measurements. The full ranking holds about 33,000 sequences; the median of “E-score (dimensionless, -0.5 to 0.5)” is about -0.046, and the highest 2% start at about 0.36. The sample as a whole holds a higher share of the highest values than the screen did.
# System: T1, SpTbr T-box DNA-binding domain (GST fusion)
# T1 sequence: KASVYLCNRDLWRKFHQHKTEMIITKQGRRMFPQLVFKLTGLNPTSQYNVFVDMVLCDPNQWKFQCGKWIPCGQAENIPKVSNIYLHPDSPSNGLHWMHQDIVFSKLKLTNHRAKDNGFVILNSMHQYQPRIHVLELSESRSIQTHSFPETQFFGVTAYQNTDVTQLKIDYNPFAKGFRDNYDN
# Assay: PBM E-score of 8-mer (E-score (dimensionless, -0.5 to 0.5)); Tbr is Tbrain of the sea star Patiria miniata (Pm) or the sea urchin Strongylocentrotus purpuratus (Sp); higher = stronger binding preference
# Conditions: the construct has about 5 more residues each side
# Procedure, shortened: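 Primer extension turned Universal Agilent oligonucleotide arrays double-stranded. They were incubated with 200 nM protein in PBS (pH 7.5); the protein was a GST-fused Tbr T-box DNA-binding domain expressed in BL21 E. coli at 20 °C and purified on glutathione. Every ungapped 8-mer was scored from the scanned, quantified probe intensities, and the Universal PBM Analysis Suite gave each an enrichment E-score averaged over duplicate arrays.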
row,Sequence,PBM E-score of 8-mer
1,GAGTGTCA,0.4478 ± 0.0016
2,AGGTGGGG,0.238 ± 0.056
3,GCTCGCAA,0.224 ± 0.021
4,CACACTGC,0.175 ± 0.0027
5,TGCCCACA,0.0199 ± 0.1
6,AGGCGTGA,0.4754 ± 0.0047
7,ATTGCGAA,0.284 ± 0.041
8,TAAAGCTA,-0.171 ± 0.036
9,GCACCTGC,0.388 ± 0.024
10,ATCAGGTA,-0.128 ± 0.008
11,CACCTCGA,0.44517 ± 8.5e-05
12,AGTCACGA,0.152 ± 0.0034
13,AGTCAAAA,-0.181 ± 0.0086
14,CCAGAAGC,-0.0847 ± 0.077
15,ACCTAGAA,-0.0152 ± 0.079
16,CCCCTAAG,-0.17 ± 0.067
17,CAATAGAC,-0.0363 ± 0.07
18,ACGCGTGC,0.149 ± 0.066
19,AGTGTGAT,0.4721 ± 0.0012
20,GGCGAACC,-0.141 ± 0.05
21,ACGTGATG,0.0808 ± 0.05
22,GACCAGTC,-0.333 ± 0.075
23,GCCTAAGC,-0.159 ± 0.006
24,CTCGGGTC,-0.0239 ± 0.0073
25,CTTGTGAA,0.353 ± 0.034

row,Sequence,PBM E-score of 8-mer
1,GTCACAGA,0.0552 ± 0.0087
2,AGCCGTCG,0.0127 ± 0.019
3,ACGTGTGA,0.4797 ± 0.0017
4,ACACTCCT,0.193 ± 0.021
5,GTAGCTTA,-0.0295 ± 0.0053
6,TGAAACCA,-0.0205 ± 0.016
7,ACTACTCC,-0.139 ± 0.024
8,AGGGGGTG,0.269 ± 0.055
9,CCGATAGG,0.00486 ± 0.048
10,ACTTTTGA,-0.0941 ± 0.084
11,ATCGTGAG,0.208 ± 0.0056
12,AATCTCAT,-0.0127 ± 0.017
13,CCAACACG,0.232 ± 0.013
14,GAGTGTTA,0.386 ± 0.021
15,GAACCTGC,-0.126 ± 0.13
16,AAAAGATA,-0.0313 ± 0.063
17,CAAGTGCC,0.266 ± 0.0062
18,AACCTTAC,0.0738 ± 0.012
19,ACGCAGGC,-0.149 ± 0.011
20,CGTTAACA,0.4129 ± 0.0026
21,ACTGTGAT,0.242 ± 0.0029
22,ATGCATCA,0.0819 ± 0.023
23,ATGGGCCG,-0.31 ± 0.017
24,AGGTGAAC,0.164 ± 0.025
25,CAGACTCA,-0.0949 ± 0.051

row,Sequence,PBM E-score of 8-mer
1,AGAGGGCC,-0.194 ± 0.097
2,TAATATTA,-0.13 ± 0.033
3,AATGTGTA,0.207 ± 0.05
4,CCGCCTCG,-0.0478 ± 0.058
5,CCCCTTCG,-0.137 ± 0.046
6,ATCACATA,0.251 ± 0.055
7,ACGTGTCG,0.362 ± 0.015
8,ATATTGGC,0.12 ± 0.019
9,ACTGTTAA,0.261 ± 0.036
10,GTAGAAAA,-0.0889 ± 0.057
11,GGTCAGAC,-0.274 ± 0.051
12,CGGAAAAA,0.019 ± 0.025
13,AGTCACGC,0.3794 ± 0.0033
14,CACCCCCG,0.234 ± 0.018
15,TATTCGGA,-0.284 ± 0.034
16,CTGTGGAA,0.061 ± 0.12
17,ATTGTCAA,0.225 ± 0.019
18,AGTCTCTC,-0.105 ± 0.029
19,CCCAGAAA,-0.216 ± 0.045
20,AGAAGACT,-0.285 ± 0.046
21,GCACGTGC,0.312 ± 0.081
22,ATCAACAT,-0.111 ± 0.028
23,ACTGCTCG,0.0799 ± 0.013
24,CCTTACAC,0.3668 ± 0.0022
25,CCCCAGCC,-0.0674 ± 0.013

row,Sequence,PBM E-score of 8-mer
1,AGATTAGC,0.0489 ± 0.043
2,AAAGTGTC,0.39331 ± 0.00039
3,CTCGCATC,0.129 ± 0.052
4,CGTGACGA,0.311 ± 0.029
5,CTCTCCAC,0.0528 ± 0.073
6,GTGTGATA,0.459 ± 0.0047
7,CGGCCCAG,-0.2798 ± 0.0014
8,CACACCCC,0.419 ± 0.025
9,ATGATCAC,0.1861 ± 0.0015
10,AGGTGTAA,0.475 ± 0.011
11,AGCATAGC,-0.135 ± 0.061
12,GCACGCGC,0.216 ± 0.095
13,AACGCAAA,0.0563 ± 0.092
14,CGCTTTAA,-0.169 ± 0.035
15,GGTGTAAA,0.436 ± 0.012
16,ACGCTCAG,0.0449 ± 0.0089
17,AGTTCCAT,0.00979 ± 0.0044
18,GTGAGAAA,0.441 ± 0.016
19,TAGTGCGA,0.4025 ± 0.0017
20,CACCTACC,0.394 ± 0.01
21,CAGCAGAG,-0.0309 ± 0.05
22,CGCAAGGA,-0.051 ± 0.018
23,CCTGACCC,-0.133 ± 0.084
24,CCCCCATC,-0.0563 ± 0.053
25,AACCTCAC,0.182 ± 0.034

row,Sequence,PBM E-score of 8-mer
1,GGTTAACA,0.287 ± 0.012
2,GCCCAATA,-0.142 ± 0.1
3,ACGTGAAC,0.126 ± 0.031
4,AACGTGTC,0.372 ± 0.0067
5,CTCGACAC,0.3634 ± 0.0018
6,ATTTGCAC,0.239 ± 0.043
7,GCTGATCA,0.179 ± 0.059
8,AGACTCTC,-0.0738 ± 0.045
9,AGACCTGA,-0.094 ± 0.0078
10,ACACATCC,0.388 ± 0.024
11,CTCCTCAG,-0.0357 ± 0.025
12,AAACCACT,-0.258 ± 0.016
13,CTGATGCA,0.0385 ± 0.021
14,CAGTGTAA,0.0331 ± 0.071
15,CACACACG,0.233 ± 0.057
16,AACGCCTA,0.298 ± 0.038
17,CCTCGCGA,0.306 ± 0.0057
18,ATCTCACC,0.422 ± 0.0058
19,ACGTGTAG,0.133 ± 0.068
20,GACTGTCA,0.144 ± 0.037
21,CACACATA,0.3998 ± 0.0028
22,CGCTCAAA,0.00388 ± 0.065
23,ACACCTCG,0.4804 ± 0.0036
24,CTAATAGC,0.0334 ± 0.069
25,GTGTGACA,0.457 ± 0.0047

row,Sequence,PBM E-score of 8-mer
1,TACACATA,0.168 ± 0.022
2,ATTCACAG,0.395 ± 0.025
3,CGCACATC,0.338 ± 0.022
4,AGTAACAC,0.3552 ± 0.0029
5,TGGGTGAA,-0.137 ± 0.0066
6,CTCGCGAG,0.284 ± 0.03
7,AGTGTTTG,0.219 ± 0.041
8,AGTGTTGG,0.3684 ± 7.1e-06
9,GAGTGTGA,0.478 ± 0.0052
10,AACCTACC,-0.182 ± 0.056
11,CTTGCGAA,0.343 ± 0.019
12,GAGCCTGC,-0.0257 ± 0.039
13,GACAGTGC,0.152 ± 0.025
14,AGACACCG,0.0814 ± 0.026
15,CACGTTGC,0.101 ± 0.025
16,GCGGGTGA,0.261 ± 0.03
17,CTGAAGCA,-0.141 ± 0.0054
18,CATTCGTA,-0.0369 ± 0.038
19,CCTATCGA,0.042 ± 0.12
20,TGTGAGAA,0.4336 ± 0.0026
21,TGCGACAA,0.271 ± 0.022
22,CACCTCTC,0.421 ± 0.022
23,GCCACCTA,0.285 ± 0.036
24,CAGTTCTC,0.143 ± 0.053
25,CAGGTCGC,0.225 ± 0.038

row,Sequence,PBM E-score of 8-mer
1,CAAAGGTG,0.3923 ± 0.00076
2,AGGCCATA,-0.0266 ± 0.0079
3,AGTCCAGG,-0.396 ± 0.039
4,AAGCTTAC,-0.128 ± 0.056
5,CGTGTTAC,0.308 ± 0.0063
6,AATGACAC,0.3799 ± 0.0026
7,CCCTAACC,-0.113 ± 0.029
8,TATGATAA,-0.00343 ± 0.017
9,CGAGTATC,-0.139 ± 0.032
10,AGTGTTAT,0.372 ± 0.045
11,TGTGGTAA,0.133 ± 0.02
12,AAGTGCTA,0.419 ± 0.014
13,AAGGGAGA,-0.13 ± 0.033
14,CACTCAGG,-0.0871 ± 0.041
15,CACAACAC,0.3898 ± 0.0017
16,AAAGGTGT,0.469 ± 0.0063
17,ACTCTTTG,0.221 ± 0.066
18,ACGGTGAT,0.115 ± 0.028
19,CTGTGTTA,0.195 ± 0.079
20,ATGCTCAC,0.277 ± 0.023
21,CGGTGTGA,0.456 ± 0.0098
22,CTGTCGCA,0.235 ± 0.054
